In paper PMC7862700, “An all-to-all approach to the identification of sequence-specific readers for epigenetic DNA modifications on cytosine”:

What was measured:
Test in all cases: DAPPL (digital affinity profiling via proximity ligation, sequencing); 10 mM Tris-HCl pH 7.5, 50 mM NaCl, 1 mM DTT, 4% glycerol, room temperature, 30 min; GST-TFs on glutathione beads, 16-mer random dsDNA library, 0.1% formaldehyde crosslink after washing; high values mean tight binding
FEV = biological target: T1, FEV (Homo sapiens, UniProt Q99581 1-238); settings: protein: recombinant; tags: N-terminal GST; dsDNA, one strand shown
T1 sequence: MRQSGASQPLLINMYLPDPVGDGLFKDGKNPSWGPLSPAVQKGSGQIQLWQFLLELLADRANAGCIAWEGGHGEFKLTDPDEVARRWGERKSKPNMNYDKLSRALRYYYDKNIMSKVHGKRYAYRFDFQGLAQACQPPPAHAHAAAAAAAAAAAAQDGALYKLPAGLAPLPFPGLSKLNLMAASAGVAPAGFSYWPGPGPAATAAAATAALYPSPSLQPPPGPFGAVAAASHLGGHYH
Outline: (§1)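 Sequencing on an Illumina NextSeq500 followed washing, crosslinking with 0.1% formaldehyde, proximity ligation (BsaI/T4 ligase, 1 h, 37 °C) and PCR amplification of pools that had been incubated for 30 min at room temperature with 200 nmole of a random double-stranded 16-mer DNA library in Tris/NaCl/DTT/glycerol buffer. Each pool held DNA-barcoded human transcription factors, expressed in yeast as GST fusions and captured on glutathione beads, plus a tag-only sample. Binding signal is a hexamer's read frequency for a factor divided by its frequency in the tag-only sample.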

ETV5 = ETV5 (Homo sapiens, UniProt P41161 1-510); settings: protein: recombinant; tags: N-terminal GST; dsDNA, one strand shown
Outline: as §1

HSF1 = HSF1 (Homo sapiens, UniProt Q00613 1-529); settings: protein: recombinant; tags: N-terminal GST; chain copies: 3; dsDNA, one strand shown
Outline: as §1

SPIC = biological target: T2, SPIC (Homo sapiens, UniProt Q8N5J4 1-248); settings: protein: recombinant; tags: N-terminal GST; dsDNA, one strand shown
T2 sequence: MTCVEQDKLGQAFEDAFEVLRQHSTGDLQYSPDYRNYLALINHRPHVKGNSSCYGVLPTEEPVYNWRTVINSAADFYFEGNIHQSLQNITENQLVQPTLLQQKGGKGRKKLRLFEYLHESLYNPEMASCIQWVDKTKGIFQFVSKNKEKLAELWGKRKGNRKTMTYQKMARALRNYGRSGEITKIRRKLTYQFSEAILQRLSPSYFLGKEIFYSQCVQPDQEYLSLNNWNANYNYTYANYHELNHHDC
Outline: as §1

ELF4 = ELF4 (Homo sapiens, UniProt Q99607 1-663); settings: protein: recombinant; tags: N-terminal GST; dsDNA, one strand shown
Outline: as §1

ELK4 = biological target: T3, ELK4 (Homo sapiens, UniProt P28324-2 1-405); settings: protein: recombinant; tags: N-terminal GST; dsDNA, one strand shown
T3 sequence: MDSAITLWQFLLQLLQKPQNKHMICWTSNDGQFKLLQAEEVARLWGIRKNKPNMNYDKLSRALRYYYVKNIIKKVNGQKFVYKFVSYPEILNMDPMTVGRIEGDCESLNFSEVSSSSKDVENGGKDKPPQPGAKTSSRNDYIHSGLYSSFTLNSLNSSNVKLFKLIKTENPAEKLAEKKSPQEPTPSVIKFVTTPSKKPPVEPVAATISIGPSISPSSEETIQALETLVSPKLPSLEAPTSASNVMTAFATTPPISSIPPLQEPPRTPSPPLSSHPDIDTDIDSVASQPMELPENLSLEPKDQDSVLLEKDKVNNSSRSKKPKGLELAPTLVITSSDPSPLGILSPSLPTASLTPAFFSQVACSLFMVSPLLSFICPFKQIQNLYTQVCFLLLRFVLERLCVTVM
Outline: as §1

ETV2 = biological target: T4, ETV2 (Homo sapiens, UniProt O00321 1-342); settings: protein: recombinant; tags: N-terminal GST; dsDNA, one strand shown
T4 sequence: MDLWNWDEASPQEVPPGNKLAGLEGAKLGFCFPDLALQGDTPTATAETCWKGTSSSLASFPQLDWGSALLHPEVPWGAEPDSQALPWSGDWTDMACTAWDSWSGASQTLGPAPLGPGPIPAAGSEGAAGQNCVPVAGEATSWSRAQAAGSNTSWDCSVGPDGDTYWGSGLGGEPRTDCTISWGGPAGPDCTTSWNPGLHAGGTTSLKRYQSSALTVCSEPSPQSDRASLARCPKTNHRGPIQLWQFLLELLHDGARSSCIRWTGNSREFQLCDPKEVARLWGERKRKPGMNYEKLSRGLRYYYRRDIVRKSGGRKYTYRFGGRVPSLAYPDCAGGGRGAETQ
Outline: as §1

ELF3 = biological target: T5, ELF3 (Homo sapiens, UniProt P78545 1-371); settings: protein: recombinant; tags: N-terminal GST; dsDNA, one strand shown
T5 sequence: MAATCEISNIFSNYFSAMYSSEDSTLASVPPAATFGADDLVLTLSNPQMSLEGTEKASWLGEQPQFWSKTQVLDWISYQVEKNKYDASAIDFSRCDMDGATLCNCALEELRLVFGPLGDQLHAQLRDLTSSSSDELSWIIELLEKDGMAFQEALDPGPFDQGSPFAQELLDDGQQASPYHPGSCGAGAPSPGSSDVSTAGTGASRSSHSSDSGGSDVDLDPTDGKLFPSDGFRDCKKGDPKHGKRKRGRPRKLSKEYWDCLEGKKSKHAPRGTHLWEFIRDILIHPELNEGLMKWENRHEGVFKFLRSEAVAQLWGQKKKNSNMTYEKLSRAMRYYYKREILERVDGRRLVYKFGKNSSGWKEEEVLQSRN
Outline: as §1

CRX = CRX (Homo sapiens, UniProt O43186 1-299); settings: protein: recombinant; tags: N-terminal GST; dsDNA, one strand shown
Outline: as §1

ETV1 = ETV1 (Homo sapiens, UniProt P50549 1-477); settings: protein: recombinant; tags: N-terminal GST; dsDNA, one strand shown
Outline: as §1

ETV1, sequence (P50549 whole entry): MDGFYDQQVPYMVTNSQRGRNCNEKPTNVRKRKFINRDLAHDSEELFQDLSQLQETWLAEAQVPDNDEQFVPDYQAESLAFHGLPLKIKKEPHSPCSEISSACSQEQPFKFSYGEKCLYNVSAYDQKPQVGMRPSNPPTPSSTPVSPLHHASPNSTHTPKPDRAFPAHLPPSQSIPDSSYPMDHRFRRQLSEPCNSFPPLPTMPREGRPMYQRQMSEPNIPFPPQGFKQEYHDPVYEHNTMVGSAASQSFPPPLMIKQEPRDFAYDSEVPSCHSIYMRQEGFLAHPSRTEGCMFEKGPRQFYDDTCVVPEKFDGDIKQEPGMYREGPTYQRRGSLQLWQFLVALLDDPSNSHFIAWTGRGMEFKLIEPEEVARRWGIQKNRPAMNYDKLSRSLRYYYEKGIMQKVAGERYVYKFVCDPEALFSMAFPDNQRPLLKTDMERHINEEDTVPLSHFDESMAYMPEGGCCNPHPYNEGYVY
HSF1, sequence (Q00613 whole entry): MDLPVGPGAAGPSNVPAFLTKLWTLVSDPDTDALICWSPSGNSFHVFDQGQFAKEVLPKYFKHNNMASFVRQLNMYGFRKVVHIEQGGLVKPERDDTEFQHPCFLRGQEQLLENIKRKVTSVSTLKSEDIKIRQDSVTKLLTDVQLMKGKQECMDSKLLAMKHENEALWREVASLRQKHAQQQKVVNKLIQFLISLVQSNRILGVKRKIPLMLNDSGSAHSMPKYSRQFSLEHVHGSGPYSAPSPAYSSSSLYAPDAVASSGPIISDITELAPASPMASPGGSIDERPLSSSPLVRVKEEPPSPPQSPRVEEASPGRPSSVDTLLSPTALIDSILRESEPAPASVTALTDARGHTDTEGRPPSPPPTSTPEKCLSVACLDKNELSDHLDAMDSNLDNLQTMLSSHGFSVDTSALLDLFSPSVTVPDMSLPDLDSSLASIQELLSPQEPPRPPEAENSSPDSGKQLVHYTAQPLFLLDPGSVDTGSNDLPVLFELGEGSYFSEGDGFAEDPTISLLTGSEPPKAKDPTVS
CRX, sequence (O43186 whole entry): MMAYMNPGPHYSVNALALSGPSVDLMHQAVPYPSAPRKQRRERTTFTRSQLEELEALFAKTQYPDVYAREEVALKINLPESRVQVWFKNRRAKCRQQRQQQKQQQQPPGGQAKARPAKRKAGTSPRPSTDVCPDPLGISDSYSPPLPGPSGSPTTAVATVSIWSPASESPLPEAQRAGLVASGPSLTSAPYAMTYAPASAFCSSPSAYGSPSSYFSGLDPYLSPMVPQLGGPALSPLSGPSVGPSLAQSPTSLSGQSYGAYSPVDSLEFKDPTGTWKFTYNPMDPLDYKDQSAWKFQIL
ETV5, sequence (P41161 whole entry): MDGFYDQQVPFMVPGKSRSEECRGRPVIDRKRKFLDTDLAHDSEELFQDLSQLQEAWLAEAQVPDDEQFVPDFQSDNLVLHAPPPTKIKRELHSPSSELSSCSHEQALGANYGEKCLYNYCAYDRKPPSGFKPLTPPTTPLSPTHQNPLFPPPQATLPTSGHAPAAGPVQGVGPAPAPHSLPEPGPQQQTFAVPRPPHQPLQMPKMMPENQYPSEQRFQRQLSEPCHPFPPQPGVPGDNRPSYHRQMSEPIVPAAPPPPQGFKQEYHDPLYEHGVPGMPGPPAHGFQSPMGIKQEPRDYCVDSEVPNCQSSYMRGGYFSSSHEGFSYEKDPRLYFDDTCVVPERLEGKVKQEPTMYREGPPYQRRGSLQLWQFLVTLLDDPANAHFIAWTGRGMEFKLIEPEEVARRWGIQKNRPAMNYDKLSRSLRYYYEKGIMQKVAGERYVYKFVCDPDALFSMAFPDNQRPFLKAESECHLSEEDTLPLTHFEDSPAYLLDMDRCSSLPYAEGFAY
ELF4, sequence (Q99607 whole entry): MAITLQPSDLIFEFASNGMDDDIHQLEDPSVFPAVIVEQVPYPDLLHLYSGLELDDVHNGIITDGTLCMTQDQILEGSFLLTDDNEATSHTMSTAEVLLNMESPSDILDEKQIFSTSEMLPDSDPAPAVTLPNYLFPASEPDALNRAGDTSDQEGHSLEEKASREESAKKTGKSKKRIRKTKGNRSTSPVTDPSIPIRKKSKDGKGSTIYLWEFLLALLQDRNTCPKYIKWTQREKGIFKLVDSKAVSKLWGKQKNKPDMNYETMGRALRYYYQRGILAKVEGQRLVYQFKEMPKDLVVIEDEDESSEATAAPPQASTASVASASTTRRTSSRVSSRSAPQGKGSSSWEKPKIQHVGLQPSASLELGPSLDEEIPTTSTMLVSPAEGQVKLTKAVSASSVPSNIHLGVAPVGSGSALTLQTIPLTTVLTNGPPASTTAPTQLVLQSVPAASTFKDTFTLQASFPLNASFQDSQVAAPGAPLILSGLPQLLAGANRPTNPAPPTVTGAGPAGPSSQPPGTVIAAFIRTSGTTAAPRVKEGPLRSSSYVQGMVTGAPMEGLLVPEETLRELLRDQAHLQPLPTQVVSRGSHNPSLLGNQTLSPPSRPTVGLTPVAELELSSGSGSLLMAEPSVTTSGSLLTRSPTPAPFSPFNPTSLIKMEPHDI

TTAGGG
binding signal (FEV): 1.13 fold enrichment (6-mer frequency, TF over GST control)
binding signal (ETV5): 1.16 fold enrichment (6-mer frequency, TF over GST control)
binding signal (HSF1): 1.48 fold enrichment (6-mer frequency, TF over GST control)
binding signal (SPIC): 1.04 fold enrichment (6-mer frequency, TF over GST control)
binding signal (ELF4): 1.16 fold enrichment (6-mer frequency, TF over GST control)
binding signal (ELK4): 1.02 fold enrichment (6-mer frequency, TF over GST control)
binding signal (ETV2): 1.15 fold enrichment (6-mer frequency, TF over GST control)
binding signal (ELF3): 1.2 fold enrichment (6-mer frequency, TF over GST control)
binding signal (CRX): 2.19 fold enrichment (6-mer frequency, TF over GST control)
binding signal (ETV1): 1.03 fold enrichment (6-mer frequency, TF over GST control)
